tested on: Plasmodium falciparum; test: GSK_TCMDC: Inhibition of Plasmodium falciparum 3D7 in whole red blood cells, using parasite LDH activity as an index of growth. Test compounds present at 2uM; format: functional

Compound	Inhibition
CCc1ccc(CN2CCC(CNC(=O)c3cc(-c4cccc(Cl)c4)cs3)C2)cc1.O=C(O)C(F)(F)F (centres undefined)	88%
Cl.Cn1ccc(-c2cccc(Nc3ccnc4cc(-c5nccs5)ccc34)c2)n1	100%
O=C(Nc1ccc(OC2CCN(Cc3ccc(F)cc3)CC2)cc1)c1cccs1.O=C(O)C(F)(F)F	84%
Cc1cc(N(CCCN(C)C)Cc2cc(F)cc(F)c2)nc(Nc2ccc(Cl)cc2)n1	99%

tested on: Plasmodium falciparum; test: GSK_TCMDC: Inhibition of Plasmodium falciparum Dd2 in whole red blood cells, using parasite LDH activity as an index of growth. Test compounds present at 2uM; format: functional

Compound	Inhibition
CN(CCN1CCCC1)c1nc2cc(-n3cnc4cc(-c5ccc(Cl)cc5)sc4c3=O)ccc2[nH]1.CS(=O)(=O)O	15%
CCOc1ccc(N(CC)S(=O)(=O)c2cc(Br)cc3c2N(C(=O)C2CC2)CC3)cc1	97%
CC(C)n1cc(CN2CCCC(C(=O)Nc3cccc(-c4cc5ccccc5[nH]4)c3)C2)cn1 (centres undefined)	65%
C=CCOc1ccc(C(=O)Nc2nonc2-c2ccc(OC)c(OC)c2)cc1	91%
CC(C)C(=O)ONC1=NC(=N)N(OCCCOc2cc(Cl)c(Cl)cc2Cl)C(C)(C)N1	96%
Cc1cc(CNCC2CCC(CNCCCc3ccccc3)CC2)ccc1O (centres undefined)	0%
Cc1ccc(C(NC(=O)C2CCCCC2)c2ccc3cccnc3c2O)cc1 (centres undefined)	59%
O=C(Nc1cccc([N+](=O)[O-])c1)Nc1ccc(Cl)c(C(F)(F)F)c1	87%
O=C(Nc1ccc(OC2CCN(Cc3ccsc3)C2)c(Cl)c1)c1ccsc1.O=C(O)C(F)(F)F (centres undefined)	70%
CCCCOC(=O)NCCCC[C@H](NC(=O)OC(C)(C)C)C(=O)N[C@H](C(=O)OC(c1ccccc1)c1ccccc1)[C@H]1O[C@@H](n2ccc(=O)[nH]c2=O)[C@@H]2OC(C)(C)O[C@@H]21	65%
CC(C)(CNC(=O)C1CCN(Cc2ccc(Cl)cc2)CC1)c1nc(-c2ccc(Cl)c(O)c2)c(-c2ccncc2)[nH]1.Cl	83%
O=C(CCNc1ccnc(NCC2CCCCC2)n1)Nc1ccccc1.O=C(O)C(F)(F)F	48%
O=C(/C=C/c1ccc(Cl)c(Cl)c1)NCCCCCN1CCCN(C(=O)Nc2ccc(Cl)c(Cl)c2)CC1	2%
CCOc1cc(Cl)c(C(C)NC(=O)c2ccccc2)cc1OCC (centres undefined)	49%
CCCc1cc(Cc2cnc(N)nc2N)cc(CC)c1O.Cl	0%
CC(C)N1CCC(N(Cc2ccc(-c3ccc(Cl)cc3)cc2)C(=O)Cn2c(CCc3cccc(F)c3F)nc(=O)c3ccccc32)CC1.O=C(O)C(O)C(O)C(=O)O	70%
COC(=O)Cc1ccc(N)c2ccccc12.Cl	0%
CCC(C)(C)c1ccc(S(=O)(=O)Nc2ccc(Cl)c(OCCN3CCCCC3)c2)cc1	93%
CCCCCCNC(=O)C1Cc2c([nH]c3ccc(Br)cc23)C2(CCN(Cc3ccccc3)CC2)N1 (centres undefined)	75%
CC(=O)Nc1ccccc1OCc1cc2cc(C(=O)N3CCC(N4C(=O)OCc5ccccc54)CC3)ccc2o1	98%

Compound	Inhibition
O=C(/C=C/c1ccccc1Cl)Nc1ccc(Br)c(OCCN2CCC(O)(c3ccccc3)CC2)c1.O=C(O)C(=O)O	85%
CN1CCc2cc(CN3CC4(C)CC3CC(C)(C)C4)c(O)cc2C(c2ccccc2)C1.Cl (centres undefined)	88%
COc1cc2c(cc1NS(=O)(=O)c1ccc(OCc3ccc(Br)cc3)cc1)CCN(C1CCC1)CC2.Cl	30%
CN1CCCC(CN2CCN(Cc3ccc(-c4cccc(-c5nc6cc(F)ccc6[nH]5)c4)cc3)CC2)C1.O=C(O)C(F)(F)F (centres undefined)	99%
CCOc1ccc(-c2nonc2NC(=O)CC(C)C)cc1OCC	37%
Nc1nc(-c2ccc3c(Nc4ccc(F)c(Cl)c4)ccnc3c2)cs1	88%
Br.CCCN(CCCCCCN(CCC)CCc1ccc(O)c(O)c1)CCc1ccc(O)cc1	5%
CCN1CCCC(Nc2ccnc3cc4ccccc4cc23)C1 (centres undefined)	100%
O=c1c2ccccc2[nH]c2nc3ccccc3c(Nc3ccccc3)c12	97%
COc1ccc(OCc2ccccn2)c(C2CCN(CCCCNC(=O)c3ccc(NC(=O)c4ccc(Cl)cc4)cc3)CC2)c1.Cl	71%
CN(C)CC(=O)NCC(NCCCNc1cc(=O)c2ccccc2[nH]1)c1cc(Br)cc(Br)c1 (centres undefined)	2%
CC(C)(C)Oc1ccc(C[C@@H]2NC3(C(=O)N(Cc4ccc(Cl)c(Cl)c4)c4ccccc43)C3C(=O)N(c4ccc(Br)cc4)C(=O)C32)cc1 (some centres undefined)	25%
O=C(Nc1cccc(Cl)c1N1CCOCC1)C(Cl)(Cl)Cl	95%
O=C(/C=C/c1ccc(Cl)cc1Cl)N1CCC(CCN2CCC(c3c[nH]c4ccccc34)CC2)CC1	37%
Br.Cc1cc(Br)c(OCCCON2C(=N)N=C(N)NC2(C)C)c(Br)c1	97%
O=C(/C=C/c1ccc(Cl)c(Cl)c1)NC1CCC(CN2CCC(c3c[nH]c4ccncc34)CC2)CC1 (centres undefined)	96%
CCc1ccc(CN2CCC(CNC(=O)c3cc(-c4cccc(Cl)c4)cs3)C2)cc1.O=C(O)C(F)(F)F (centres undefined)	19%
Cl.Cn1ccc(-c2cccc(Nc3ccnc4cc(-c5nccs5)ccc34)c2)n1	94%
O=C(Nc1ccc(OC2CCN(Cc3ccc(F)cc3)CC2)cc1)c1cccs1.O=C(O)C(F)(F)F	52%
Cc1cc(N(CCCN(C)C)Cc2cc(F)cc(F)c2)nc(Nc2ccc(Cl)cc2)n1	97%
